The other results are listed elsewhere or left out. Active and inactive are the calls of the source.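 How the source made its calls, unless noted: active means dye signal at least 3 control SD above or below untreated wells in both duplicates, raw fluorescence within 3, either direction; inactive means the rest.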

The first assay in a line: nonspecific thallium flux effects in parental HEK293 cells, confirmation, counter-screen for Kir2.1 inhibitor project, cell-based, FluxOR thallium flux, duplicate, single concentration (AID 2105).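 On FluxOR signal as % of negative control (100 = no effect): percent is based on the flux ratio of peak minus minimum fluorescence over baseline F0.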 The note with it: FluxOR thallium flux fluorescence, at 10 µM; 0% = unstimulated blank wells.
Regarding `C/C(=N\NC(=O)c1ccoc1C)c1ccccc1O`, the outcome was inactive.

`CCn1c2ccccc2c2cc(NC(=O)CNC)ccc21`: the outcome was inactive.

As for `O=C(NNC1=C(C(=O)C(F)(F)F)CCC1)c1ccncc1`, the outcome was inactive.

In the case of `Cc1ccc(NC(=O)C2CC2c2ccccc2)cc1` (stereo unspecified), the result was inactive.

For the compound `Cc1[nH]n(-c2cccc(Cl)c2)c(=O)c1/C=N/n1c(C)nc2ccccc2c1=O`, the FluxOR signal as % of negative control (100 = no effect) was 145% (active).

Turning to `COc1cccc(NC(=O)C2C(c3ccccc3)C2(Cl)Cl)c1` (stereo unspecified), the outcome was inactive.

`CCC1(C)Cc2c(sc3[nH]c(=S)n(Cc4ccccc4)c(=O)c23)CO1` (stereo unspecified): the FluxOR signal as % of negative control (100 = no effect) is 527% (active).

`O=C(NC(Nc1nc2ccc([N+](=O)[O-])cc2s1)(C(F)(F)F)C(F)(F)F)c1ccccc1`: the result was inactive.

For the compound `CCn1c(O)c(N=NC2=NC(=O)CS2)c2cc(C)ccc21`, the FluxOR signal as % of negative control (100 = no effect) was 160% (active).

For `CCn1c(=S)[nH]c2sc3c(c2c1=O)CCCCC3`, the FluxOR signal as % of negative control (100 = no effect) is 402% (active).

As for `CCn1cc(CN2CCC(C(=O)Nc3cccc(-c4cccc(Cl)c4)c3)CC2)cn1`, the outcome was inactive.

`Cc1cc2oc3ccc(NCCC4CCCN4C)cc3c(=O)c2cc1C` (stereo unspecified): the FluxOR signal as % of negative control (100 = no effect) is 67.5% (active).

Regarding `CCC1(C)Cc2c(sc3nnn(CC(=O)Nc4ccc(Cl)cc4)c(=O)c23)CO1` (stereo unspecified), the result was inactive.

Regarding `Cc1cccc(NC(=S)NC(=O)c2ccc(Br)o2)c1`, the FluxOR signal as % of negative control (100 = no effect) is 170% (active).

As to `CS(=O)(=O)c1sc(C(=O)NC(=S)Nc2ccc(OC(F)(F)F)cc2)c2c1C=CCC2`, the outcome was inactive.

With `CCOC(=O)c1sc(=S)n2c1[nH]c(=O)c1ccc(C(=O)OC)cc12`, the FluxOR signal as % of negative control (100 = no effect) is 174% (active).

On to `O=C(NCc1ccc2c(c1)OCO2)c1ccc(Cl)s1`, for which the outcome was inactive.

In the case of `CSc1nnc(NC(=O)c2nc(S(=O)(=O)Cc3ccc(C)cc3)ncc2Cl)s1`, the outcome was inactive.

As to `FC(F)(F)c1cccc(NC(=S)Nc2cccc(Cl)c2)c1`, the result was inactive.

For `CCOC(=O)c1c(NC(=S)NC)sc2c1CCCC2`, the FluxOR signal as % of negative control (100 = no effect) was 196% (active).

In the case of `Oc1c(Cl)cc(Cl)cc1/C=N/c1ncn[nH]1`, the outcome was inactive.

Regarding `Cc1ccc(S(=O)(=O)N2CCN(C(=O)COC(=O)c3c(C)cc(C)cc3C)CC2)c(C)c1`, the outcome was inactive.

In the case of `CCc1ccc(NC(=O)C(=O)NNC(=O)c2cccs2)cc1`, the FluxOR signal as % of negative control (100 = no effect) was 310% (active).

As to `S=C(NCc1ccc(Cl)cc1)NC12CC3CC(CC(C3)C1)C2`, the result was inactive.

On to `O=C(Nc1ccc(Oc2ccccc2)cc1)c1ccco1`, for which the outcome was inactive.

For the compound `CC1=C/C(=N\OS(=O)(=O)c2ccccc2)C=CC1=O`, the result was inactive.

For the compound `Cc1[nH][nH]c(=O)c1C(c1ccc(-c2ccc(Cl)cc2)o1)c1c(C)[nH][nH]c1=O`, the result was inactive.

Regarding `CC(=O)N(C1=C(Cl)C(=O)c2ccccc2C1=O)c1ccc(C(=O)O)cc1`, the outcome was inactive.

In the case of `CCc1ccc(-c2nn(-c3ccccc3)cc2CSC(=N)N)cc1`, the result was inactive.

Take `CC(NC(=O)Nc1ccccc1)c1ccccc1` (stereo unspecified): the outcome was inactive.

Consider `COc1ccc(NC(=O)/C(Cl)=C(/Cl)S(=O)Cc2ccc(C)cc2)cn1` (stereo unspecified), for which the result was inactive.

`CCN(CC(=O)NC(=O)NCc1ccccc1)Cc1nc2ccccc2c(=O)[nH]1`: the result was inactive.

Turning to `CCCCNC(=O)Nc1c(C)cc(SC#N)cc1C`, the outcome was inactive.

With `Cc1ccc2nc(C)c3c(c2c1)N(c1ccccc1)CC3`, the outcome was inactive.

Turning to `N=c1c2c(-c3ccccc3)c(-c3ccccc3)n(Cc3ccccc3)c2ncn1CCCO`, the result was inactive.

Consider `Cc1ccc(/C=N/NC(=O)c2cc3ccccc3cc2O)o1`, for which the FluxOR signal as % of negative control (100 = no effect) is 414% (active).

For the compound `N#Cc1c(-c2ccccc2)nc(SCc2cccc(C(F)(F)F)c2)[nH]c1=O`, the FluxOR signal as % of negative control (100 = no effect) is 58% (active).

In the case of `O=C(NCc1ccc2c(c1)OCO2)C12CC3CC(CC(C3)C1)C2`, the result was inactive.

As for `Cc1cccc(NC(=O)CSC(N)=O)c1C`, the outcome was inactive.

A short description of the next assay: nonspecific thallium flux increase in parental CHO-K1, confirmation, counter-screen for KCNQ2 potentiator project, cell-based, FluxOR thallium flux, duplicate (AID 2282;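 active means signal rise of at least 3 SD above the untreated control mean, in both duplicate wells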;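 further: counter screen of KCNQ2 potentiator hits so any rise reflects channel-independent effects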). The note with it: parental CHO-K1 cells, FluxOR thallium flux fluorescence; at 10 µM; stronger effect = higher value; zero = vehicle mean+3SD, 100% = vehicle-minus-blank window.
Regarding `C/C(=N\NC(=O)c1ccoc1C)c1ccccc1O`, the activity increase over 3SD of controls was 53.8% (active).

In the case of `CCn1c2ccccc2c2cc(NC(=O)CNC)ccc21`, the activity increase over 3SD of controls was -6.1% (inactive).

Consider `O=C(NNC1=C(C(=O)C(F)(F)F)CCC1)c1ccncc1`, for which the activity increase over 3SD of controls is -5.7% (inactive).

Regarding `Cc1ccc(NC(=O)C2CC2c2ccccc2)cc1` (stereo unspecified), the activity increase over 3SD of controls is 58.6% (active).

In the case of `Cc1[nH]n(-c2cccc(Cl)c2)c(=O)c1/C=N/n1c(C)nc2ccccc2c1=O`, the activity increase over 3SD of controls is 36% (active).

With `COc1cccc(NC(=O)C2C(c3ccccc3)C2(Cl)Cl)c1` (stereo unspecified), the activity increase over 3SD of controls is -15.2% (inactive).

Turning to `CCC1(C)Cc2c(sc3[nH]c(=S)n(Cc4ccccc4)c(=O)c23)CO1` (stereo unspecified), the activity increase over 3SD of controls is -13% (inactive).

For `CCn1c(O)c(N=NC2=NC(=O)CS2)c2cc(C)ccc21`, the activity increase over 3SD of controls is -1.5% (inactive).

For the compound `CCn1c(=S)[nH]c2sc3c(c2c1=O)CCCCC3`, the activity increase over 3SD of controls was -14.2% (inactive).

In the case of `CCC1(C)Cc2c(sc3nnn(CC(=O)Nc4ccc(Cl)cc4)c(=O)c23)CO1` (stereo unspecified), the activity increase over 3SD of controls was -19.3% (inactive).

With `Cc1cccc(NC(=S)NC(=O)c2ccc(Br)o2)c1`, the activity increase over 3SD of controls is -7% (inactive).

Consider `CS(=O)(=O)c1sc(C(=O)NC(=S)Nc2ccc(OC(F)(F)F)cc2)c2c1C=CCC2`, for which the activity increase over 3SD of controls is -1.6% (inactive).

As to `CCOC(=O)c1sc(=S)n2c1[nH]c(=O)c1ccc(C(=O)OC)cc12`, the activity increase over 3SD of controls is -16.8% (inactive).

On to `O=C(NCc1ccc2c(c1)OCO2)c1ccc(Cl)s1`, for which the activity increase over 3SD of controls is 5.5% (active).

With `CSc1nnc(NC(=O)c2nc(S(=O)(=O)Cc3ccc(C)cc3)ncc2Cl)s1`, the activity increase over 3SD of controls is -8.9% (inactive).

Take `FC(F)(F)c1cccc(NC(=S)Nc2cccc(Cl)c2)c1`: the activity increase over 3SD of controls was -22.1% (inactive).

In the case of `CCOC(=O)c1c(NC(=S)NC)sc2c1CCCC2`, the activity increase over 3SD of controls is 6.2% (active).

On to `Oc1c(Cl)cc(Cl)cc1/C=N/c1ncn[nH]1`, for which the activity increase over 3SD of controls was -13.3% (inactive).

Regarding `Cc1ccc(S(=O)(=O)N2CCN(C(=O)COC(=O)c3c(C)cc(C)cc3C)CC2)c(C)c1`, the activity increase over 3SD of controls is -0.8% (inactive).

With `CCc1ccc(NC(=O)C(=O)NNC(=O)c2cccs2)cc1`, the activity increase over 3SD of controls was -16% (inactive).

In the case of `S=C(NCc1ccc(Cl)cc1)NC12CC3CC(CC(C3)C1)C2`, the activity increase over 3SD of controls is 46.3% (active).

Turning to `O=C(Nc1ccc(Oc2ccccc2)cc1)c1ccco1`, the activity increase over 3SD of controls is -13.5% (inactive).

Consider `CC1=C/C(=N\OS(=O)(=O)c2ccccc2)C=CC1=O`, for which the activity increase over 3SD of controls is -13.5% (inactive).

Consider `CC(NC(=O)Nc1ccccc1)c1ccccc1` (stereo unspecified), for which the activity increase over 3SD of controls is -4.7% (inactive).

On to `COc1ccc(NC(=O)/C(Cl)=C(/Cl)S(=O)Cc2ccc(C)cc2)cn1` (stereo unspecified), for which the activity increase over 3SD of controls is -1.5% (inactive).

On to `CCN(CC(=O)NC(=O)NCc1ccccc1)Cc1nc2ccccc2c(=O)[nH]1`, for which the activity increase over 3SD of controls is -2.8% (inactive).

On to `CCCCNC(=O)Nc1c(C)cc(SC#N)cc1C`, for which the activity increase over 3SD of controls was 5.5% (active).

With `CC(=O)NNC(=O)c1csc(Cc2c(Cl)sc3ccc(Cl)cc23)n1`, the activity increase over 3SD of controls was 26.3% (active).

For `Cc1ccc(/C=N/NC(=O)c2cc3ccccc3cc2O)o1`, the activity increase over 3SD of controls was 42.5% (active).

As for `N#Cc1c(-c2ccccc2)nc(SCc2cccc(C(F)(F)F)c2)[nH]c1=O`, the activity increase over 3SD of controls was -8.3% (inactive).

Turning to `O=C(NCc1ccc2c(c1)OCO2)C12CC3CC(CC(C3)C1)C2`, the activity increase over 3SD of controls is -12% (inactive).

Consider `Cc1cccc(NC(=O)CSC(N)=O)c1C`, for which the activity increase over 3SD of controls is -5% (inactive).

The values are drawn from PubChem BioAssay.
